# E coli growth-1 – bacterial growth inhibition, counter-screen for AddAB inhibitors. E. coli V3065 growth, OD600 absorbance, 18 h. inhibition, % at 11.9 µM. 330,000 tested, 0.27% active. AID 449728;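 active = inhibition above the campaign's mean inhibition across all tested compounds plus 3 SD, cut at about 9.9% in these data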;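 note: uninfected addAB+ strain grown without phage in ampicillin broth; 0% = DMSO wells and 100% = ciprofloxacin 0.95 µg/ml wells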
# E coli growth-2 – E. coli growth inhibition. OD600 absorbance (no concentration beside the values). Escherichia coli growth, OD600, 23 h; hits give low values. 330,000 tested, 0.21% active;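 active = OD600 absorbance below the run mean of sample wells minus 3.6 SD, in any replicate, cut at about 0.56 in these data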
# AddAB inh – less growth of phage-infected E. coli with AddAB; inhibition, % at 11.9 µM; 330,000 tested, 0.29% active; E. coli expressing H. pylori AddAB, absorbance growth; AID 435030; in the data active = inhibition above about 12%;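 note: 0% = vehicle wells of infected cells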
# phage Ecoli inh – E. coli growth loss with phage present; growth absorbance; inhibition, % at 11.9 µM; 360,000 tested, 0.26% active; in the data active = inhibition above about 11%
# Tat transport – E. coli Tat transport inhibition; inhibition, % at 10 µM; 340,000 tested, 0.036% active; E. coli MC4100 TorA-mCherry Tat export, fluorescence; AID 488895;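 active = mean replicate inhibition at least 50% and at least half of replicates individually reaching 50%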;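 note: exported cargo escapes ClpAP degradation while cytoplasmic cargo is degraded and loses fluorescence; 0% = median of neutral control wells and 100% = median of NaSCN control wells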
# An asterisk follows results filed as active; i = inactive; . = no result shown. Sampled rows, rich in hits. Any-hit rate of the full collection: about 0.51%.
SMILES,E coli growth-1,E coli growth-2,AddAB inh,phage Ecoli inh,Tat transport
Oc1ccc(Cl)cc1CNCc1ccc(Cl)cc1,0.3,0.614,3.9,4.6,-3.0
C=C(C)C1CC=C(C)C(=NNC(=O)CCc2ccccc2)C1 (stereo not given),.,0.739,.,.,.
CC(C)CC1CN=C(N)N1CC1CCCN1CC(C)N1CC(Cc2ccccc2)N(CCc2ccc(Cl)c(Cl)c2)C1=N (stereo not given),.,0.2*,.,.,.
Cc1csc(N=Cc2ccc([N+](=O)[O-])o2)n1,.,.,.,12.3*,.
Cc1cc(C=Nn2c(COc3ccccc3)nc3ccccc3c2=O)c(O)c([N+](=O)[O-])c1,.,0.699,.,.,.
COc1ccc(CNC(=O)c2ccc(C)o2)cc1,10.2*,0.623,9.4,8.8,-15.8
O=C(Nc1nc2c(Cl)cccc2s1)c1ccc([N+](=O)[O-])o1,4.7,0.496*,3.3,1.0,-27.9
N#CC(=NNc1ccc(Cl)cc1)C(N)=S,.,0.454*,.,.,.
O=C(NC(=S)NNC(=O)c1cnccn1)c1ccc(F)cc1,3.1,0.405*,5.3,3.0,5.1
C=C1c2c(Cl)ccc(O)c2C(O)=C2C(=O)[C@]3(O)C(O)=C(C(N)=O)C(=O)C(N(C)C)C3C(O)C12 (stereo not given in full),.,0.0755*,.,.,.
O=C1C2C3C=CC(C4CC34)C2C(=O)N1N=Cc1ccc([N+](=O)[O-])o1 (stereo not given),.,0.497*,.,.,.
O=C(NCc1ccco1)C1CCN(S(=O)(=O)c2ccccc2C(F)(F)F)CC1,-1.2,0.69,-2.1,0.6,2.9
NC1=NCC(Cc2ccc(O)cc2)N1CCCCC1CCCCC1 (stereo not given),.,0.45*,.,.,.
O=C(NNC(=O)C1CCN(S(=O)(=O)c2ccccc2)CC1)c1ccccc1O,2.9,0.711,4.2,6.0,-4.2
CC[n+]1ccc(/C=C/c2ccc(N(C)C)cc2)c2ccccc21,.,0.347*,.,-0.8,-299.6
COc1ccc(C(=O)NNC(=O)c2ccc3ccccc3c2O)cc1,3.2,0.693,4.6,2.6,-8.3
COc1cc(-c2cc(=O)c3c(O)c(OC)c(OC)c(O)c3o2)ccc1O,3.2,0.746,9.1,7.0,10.7
Cc1nnc(NC(=O)CSc2ccc(-c3ccccn3)nn2)s1,9.9*,0.622,9.5,.,.
O=C1C=C(NCc2ccccc2)c2ccccc2C1=O,.,0.465*,.,4.0,-24.4
Cc1ccc2c(c1)N(C)/C(=C/c1cccc[n+]1C)S2,-2.1,0.527*,1.5,-0.1,0.4
CN(C)CC(=O)c1c(N)n(Cc2ccccc2)c(=O)n(C)c1=O,-0.4,0.537*,5.1,-1.8,-2.2
CCCC1COCCS(=O)(=O)N1Cc1ccccc1 (stereo not given),.,0.672,.,.,.
O=C1C=C(Nc2ccccc2O)c2ccccc2C1=O,-4.6,0.478*,2.6,2.1,-3.8
C=CCSC(=S)NC1CCS(=O)(=O)C1 (stereo not given),-1.9,0.502*,3.7,2.7,-21.5
CCOC(=O)CN1C(=O)NC(c2cccc(C(F)(F)F)c2)C(C(=O)OC)C1C (stereo not given),.,0.73,.,.,.
SMILES,E coli growth-1,E coli growth-2,AddAB inh,phage Ecoli inh,Tat transport
COc1ccc(C(C)=NNC(=O)CNC(=O)C(c2ccccc2)c2ccccc2)cc1OC,.,0.65,.,.,.
Cn1nc(-c2ccc(Cl)cc2)nc2c(=O)n(C)c(=O)nc1-2,8.4,0.48*,7.8,.,-11.8
CCn1cc(C(=O)O)c(=O)c2cc(F)c(N3CCN(S(=O)(=O)c4ccc(Br)cc4)CC3)cc21,-0.2,.,7.7,.,.
O=C(O)c1ccccc1SSc1ccccc1C(=O)O,13.5*,0.676,9.9,1.5,6.6
O=C(NN=Cc1cccnc1)c1ccc(NC(=O)C(c2ccccc2)c2ccccc2)cc1,.,0.72,.,.,.
O=c1c(O)c(-c2cc(O)c(O)c(O)c2)oc2cc(O)cc(O)c12,10.1*,.,11.3,9.8,8.8
COc1ccc(C(=O)NC(=Cc2ccco2)C(=O)NC2CCS(=O)(=O)C2)cc1 (stereo not given),.,0.699,.,.,.
NC(=NOC(=O)c1ccc(Cl)cc1)c1ncc([N+](=O)[O-])s1,.,0.462*,.,.,.
CCOC(=O)c1ccc(NC(=O)c2nc[nH]c2C(=O)NC(CCCCNC(=O)OC(C)(C)C)C(=O)OC(C)(C)C)cc1 (stereo not given),.,0.697,.,.,.
COC(=O)CN1C(=O)C2C(c3ccc(C)o3)N3C(=O)CN(CC4CC4)C(=O)[C@@]3(C)C2C1=O (stereo not given in full),.,0.698,.,.,.
CC(C)C(CN1CCCC1CN1C(N)=NCC1Cc1ccccc1)N1CC(Cc2ccccc2)N(CCc2ccc(Cl)c(Cl)c2)C1=N (stereo not given),.,0.046*,.,.,.
O=C(NN=Cc1ccc(-c2ccc([N+](=O)[O-])cc2)o1)c1cccnc1,.,0.68,.,.,.
CCc1ncc(C)nc1CC,-1.5,0.769,4.9,1.4,55.3*
CC(C)Cc1nnc(NC(=O)CCN2C(=O)c3ccccc3C2=O)s1,27.0*,0.725,67.9*,1.0,-4.7
O=C1c2cc(Br)ccc2N(Cc2ccc(Br)cc2)S(=O)(=O)C1c1cc(Cl)c(Cl)cc1[N+](=O)[O-] (stereo not given),12.2*,.,9.9,.,-1.8
Cc1ccccc1CNC(=O)c1ccccc1C,1.7,0.68,2.4,0.8,-4.6
Fc1cccc(NC(=S)Nc2ccc(Br)cc2)c1,0.4,0.486*,1.8,7.3,-11.7
CCOC(=S)NC(=NS(=O)(=O)c1ccc(C)cc1)c1ccccc1,.,0.68,.,.,.
Cc1nc(N)nc(N)c1CCCc1ccc(Cl)c(Cl)c1,4.1,0.413*,5.3,3.5,-16.4
NC1=NC[C@@H](CC2CCCCC2)N1CCc1cc(C(F)(F)F)cc(C(F)(F)F)c1,-1.1,0.0625*,-1.9,.,-4.6
COc1ccccc1NC(=O)CSc1ccc(-c2ccccn2)nn1,9.1,0.697,10.6,11.7*,1.0
Cc1[nH]cnc1C(=O)NN=Cc1ccc([N+](=O)[O-])s1,.,0.409*,.,.,.
O=C(/C=C/c1ccc([N+](=O)[O-])cc1)c1cccs1,2.0,0.7,0.1,2.9,-1.1
CCC(=O)Nc1cccc(C2=NOC3(C2)CC(C(N)=O)N(C(=O)CC#N)C3)c1 (stereo not given),.,0.699,.,.,.
O=[N+]([O-])c1ccc(C(O)C(CO)NC(=S)Nc2ccccc2)cc1 (stereo not given),2.6,0.687,0.8,1.9,1.0
SMILES,E coli growth-1,E coli growth-2,AddAB inh,phage Ecoli inh,Tat transport
CN1CCC(NCCC(c2ccc(F)cc2)c2ccc(Cl)cc2)CC1 (stereo not given),.,0.514*,.,1.2,3.2
CCOC(=O)Cc1csc(C(=NO)C(N)=O)n1,.,0.659,.,.,.
O=C1C=C(c2cccc(Br)c2)CC(c2ccc(F)cc2)C1 (stereo not given),.,0.674,.,.,.
O=C(O)CSc1nnc(-c2ccccc2O)n1Cc1ccccc1,0.2,0.714,-3.7,2.0,12.4
Cc1cc(Nc2cccc(Cl)c2)nc(NCc2ccccc2)n1,0.7,0.463*,-0.2,4.0,-1.5
CCN(CC)c1ccc(/C=C/c2ccc3ccc(OC)cc3[n+]2CC)cc1,12.4*,0.502*,11.8,7.4,-444.8
CN(C)S(=O)(=O)c1ccc(NC(=O)c2ccc(Br)o2)cc1,9.8*,0.639,6.7,.,-1.2
COC(=O)c1cc(=O)n(CCc2ccc(OC)cc2)c(=Nc2ccc(F)c(Cl)c2)s1,-2.3,0.805,0.5,2.4,0.0
COc1ccc(/C=C2\SC(=O)N(CCNC(=O)C3CC(=O)N(c4ccccc4)C3)C2=O)cc1 (stereo not given),12.0*,0.705,9.1,3.1,6.7

# Source: PubChem BioAssay
